Test systems include SR leukemia; RPMI-8226 leukemia; OVCAR-8 ovarian; SK-OV-3 ovarian; OVCAR-3 ovarian; HS 578T breast; NCI/ADR-RES ovarian; IGROV1 ovarian; OVCAR-5 ovarian; OVCAR-4 ovarian.
Common to all, as to assay: NCI-60 one-dose screen, 48 h (100 = growth as untreated, 0 = no growth, -100 = all killed)
Holding throughout (conditions): 10 µM

This is part of a sample that, as a whole, favours compounds with a hit. Of some 83,000 tested, about 20% had one in any assay.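 Cells were grown in 96-well plates and exposed to the test compound at a single concentration for 48 hours; results are reported as percent growth, with values below 10 considered active.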 Values without a mark were called inactive. Calls of active or inactive are those of the source.

With `Cc1cc(SCc2ccccc2)nc(N)n1`, the growth in the test on SR leukemia is 106%; with RPMI-8226 leukemia, 105%; with OVCAR-8 ovarian, 105%; in the test on SK-OV-3 ovarian, 108%; with OVCAR-3 ovarian it was 123%; in the test on HS 578T breast, 111%. Also, in the test with NCI/ADR-RES ovarian, the growth is 105%.

On to `Cc1c[nH]c(=O)n(Cc2nnc(CCC(=O)c3nc4ccccc4[nH]3)o2)c1=O`, for which the growth with SR leukemia was 4.57% (active); in the test with RPMI-8226 leukemia it was 17.2%; with OVCAR-8 ovarian, 21%; in the test on SK-OV-3 ovarian it was -7.95% (active); in the test with IGROV1 ovarian it was 47.8%; in the test with OVCAR-3 ovarian it was -14.8% (active). The results for the growth in the test with HS 578T breast and in the test on NCI/ADR-RES ovarian were 10.2% and 90.7%, respectively.

Turning to `O=C(Nc1ccc(OS(=O)(=O)c2ccccc2)cc1)C1CCCCC1`, the growth with SR leukemia was 47.2%; in the test on OVCAR-8 ovarian it was 94.6%; in the test on OVCAR-5 ovarian it was 100%; in the test with OVCAR-4 ovarian, 102%; in the test on SK-OV-3 ovarian it was 95.6%; with IGROV1 ovarian it was 106%. Besides, the growth is 95% in the test on OVCAR-3 ovarian, 103% in the test on HS 578T breast and 88.3% in the test on NCI/ADR-RES ovarian.

For `COc1ccc(-c2cc(-c3ccc(Cl)cc3)nc(SCCCC(=O)NO)n2)cc1`, the growth with SR leukemia is 22.8%; in the test with OVCAR-8 ovarian, 8.07% (active); in the test on OVCAR-5 ovarian it was 24.5%; in the test with OVCAR-4 ovarian it was 18.2%; in the test on SK-OV-3 ovarian it was 5.99% (active); in the test with IGROV1 ovarian it was 2.96% (active). Further, the growth in the test on OVCAR-3 ovarian is -1.93% (active); in the test on HS 578T breast it was 37.9%; with NCI/ADR-RES ovarian, -33.6% (active).

Regarding `C#C[C@]1(O)CCC2C3CCc4cc(OC5CCCC5)ccc4C3CC[C@@]21C` (some centres not stated), the growth with SR leukemia was 15.1%; in the test on OVCAR-8 ovarian, 81.3%; in the test on OVCAR-5 ovarian it was 63.2%; in the test on OVCAR-4 ovarian, 92.9%; in the test on SK-OV-3 ovarian, 100%; in the test with IGROV1 ovarian, 101%. For the same compound, the results for the growth with OVCAR-3 ovarian, in the test with HS 578T breast and with NCI/ADR-RES ovarian were 96.4%, 85.6% and 87.6%, respectively.

In the case of `COc1ccc(C2CC(c3cc(OC)c(OC)c(OC)c3)=NN2)cc1` (configuration not stated), the growth in the test on SR leukemia was -35.1% (active); in the test on RPMI-8226 leukemia, -8.7% (active); in the test with OVCAR-8 ovarian it was 100%; in the test with OVCAR-4 ovarian it was 84.9%; in the test on IGROV1 ovarian, 62.6%; with OVCAR-3 ovarian, 35.1%. In addition, the growth with HS 578T breast is 104%; with NCI/ADR-RES ovarian, 68.3%.

On to `COc1cc(-c2nn(-c3cccc(NC(=O)NCCNC(=O)c4ccccc4)c3)cc2-c2ccncc2)ccc1Cl`, for which the growth in the test on SR leukemia was 5.61% (active); with OVCAR-8 ovarian, 8.83% (active); in the test with OVCAR-5 ovarian, 33%; with OVCAR-4 ovarian, 26.6%; with SK-OV-3 ovarian, 33.6%; in the test with IGROV1 ovarian, 28.1%. For the same compound, the growth with OVCAR-3 ovarian is 21.1%; with HS 578T breast, 30.9%; in the test with NCI/ADR-RES ovarian, 46.1%.

As to `COc1ccc(/C=c2\sc3n(c2=O)C(c2cc(OC)c(OC)c(OC)c2)C=C(c2ccc(OC)c(OC)c2)N=3)cc1OC` (configuration not stated), the growth with SR leukemia is 91.5%; in the test with RPMI-8226 leukemia it was 63.7%; with OVCAR-8 ovarian, 98.8%; in the test on SK-OV-3 ovarian, 108%; with OVCAR-3 ovarian it was 103%; in the test with HS 578T breast it was 90.8%. Besides, the growth in the test with NCI/ADR-RES ovarian was 97.5%.

Regarding `Clc1ccc(Cc2ccncc2)cc1`, the growth in the test on SR leukemia is 97.6%; with RPMI-8226 leukemia, 109%; in the test on OVCAR-8 ovarian, 99%; in the test on SK-OV-3 ovarian, 113%; in the test on OVCAR-3 ovarian, 110%; in the test on HS 578T breast it was 105%. The growth in the test with NCI/ADR-RES ovarian is 108%.

Turning to `C=CCN(CC=C)C(=O)[C@H](CC)[C@@H]1CC[C@@H](C)[C@@H]([C@H](C)[C@@H](O)[C@@H](C)C(=O)[C@H](CC)C2O[C@]3(C=C[C@@H](O)[C@]4(CC[C@@](C)([C@H]5CC[C@](O)(CC)[C@H](C)O5)O4)O3)[C@H](C)C[C@@H]2C)O1` (some centres not stated), the growth with SR leukemia was 36.9%; in the test with OVCAR-8 ovarian it was 16%; in the test on OVCAR-5 ovarian, 31.9%; in the test with OVCAR-4 ovarian, 25.4%; in the test with SK-OV-3 ovarian it was 4.44% (active); in the test on IGROV1 ovarian it was 10.7%. The results for the growth in the test with OVCAR-3 ovarian, in the test on HS 578T breast and in the test with NCI/ADR-RES ovarian were 14.6%, 13.4% and 1.02% (active), respectively.

`COc1ccc(-c2cc(-c3ccccc3)nc(SCCCCCCC(=O)NO)n2)cc1`: the growth is 21.1% in the test with SR leukemia; 43.7% in the test on OVCAR-8 ovarian; 58.2% in the test with OVCAR-5 ovarian; 76.6% with OVCAR-4 ovarian; 61.2% in the test on SK-OV-3 ovarian; 32.2% with IGROV1 ovarian. The growth was 67.8% in the test on OVCAR-3 ovarian, 54% with HS 578T breast and 9.46% (active) in the test on NCI/ADR-RES ovarian.

Consider `COc1ccc(-c2cc(-c3ccccc3)nc(SCCCC(=O)NO)n2)cc1`, for which the growth in the test on SR leukemia was 12.3%; with OVCAR-8 ovarian it was 6.59% (active); with OVCAR-5 ovarian, 17%; in the test on OVCAR-4 ovarian, 13.5%; with SK-OV-3 ovarian it was -20.5% (active); in the test with IGROV1 ovarian, -32.6% (active). The figures for the growth with OVCAR-3 ovarian, with HS 578T breast and in the test on NCI/ADR-RES ovarian were -22.8% (active), 13.8% and -40.5% (active), respectively.

In the case of `Cc1ccc(/C=C2/C(=O)N(C)c3ccc(S(=O)(=O)Nc4ccc(C(C)(C)C)cc4)cc32)s1`, the growth with SR leukemia is 57.9%; in the test on OVCAR-8 ovarian, 41.3%; in the test on OVCAR-5 ovarian it was 73%; with OVCAR-4 ovarian, 44.4%; in the test on SK-OV-3 ovarian it was 89.6%; with IGROV1 ovarian, 70.8%. The figures for the growth with OVCAR-3 ovarian, in the test with HS 578T breast and in the test with NCI/ADR-RES ovarian were 88.3%, 88.7% and 55.8%, respectively.

For the compound `COc1cc(-c2ccc[nH]2)[nH]c1/C=C1\N=C(C)C(C(=O)NC(C)C)=C1C`, the growth in the test with SR leukemia was -15.5% (active); in the test on OVCAR-8 ovarian, 14.7%; in the test with OVCAR-5 ovarian, 43.2%; in the test on OVCAR-4 ovarian it was 23.5%; with SK-OV-3 ovarian, 50.7%; in the test on IGROV1 ovarian it was 34%. Besides, the growth in the test on OVCAR-3 ovarian was 19.5%; with HS 578T breast, 39.1%; in the test on NCI/ADR-RES ovarian, 17.6%.

Turning to `COc1ccc(-c2n[nH]nc2-c2cc(OC)c3c(c2OC)OCO3)cc1`, the growth is 10.8% with SR leukemia; 43% in the test with OVCAR-8 ovarian; 44.2% with OVCAR-5 ovarian; 51.8% in the test with OVCAR-4 ovarian; 52.7% in the test with SK-OV-3 ovarian; 45.3% in the test with IGROV1 ovarian. The growth is -11.5% (active) with OVCAR-3 ovarian, -5.63% (active) with HS 578T breast and 2.06% (active) in the test on NCI/ADR-RES ovarian.

For the origin of these results see PubChem BioAssay (NCI).
